From the supplement of paper PMC12669032
Unmarked numbers belong to inactive results.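 The calls were made as follows: active = AUC reduced over 20% with Padj below 0.05 in at least 2 of 3 replicates; inactive = otherwise.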

Legend:
Test in all cases: growth AUC relative to DMSO control (median of replicates) (fraction); higher = more growth (less inhibition), active = hit call of the paper
Details in all cases: 20 µM; 24 h
Akkermansia muciniphila = tested on: Akkermansia muciniphila
Summary of the method: (§1)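 OD600 was recorded every hour for 24 h in anaerobic monocultures of gut bacteria kept at 37 °C in mGAM, seeded at OD600 0.05 and given 20 µM compound in 1% DMSO. The area under each growth curve was scaled to the plate median of solvent-only wells, or to row and column medians for the industrial chemical plate. Before this step, the minimum OD was set to 0. Reported values are medians of three biological replicates run on separate days.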

Bacteroides caccae = tested on: Bacteroides caccae
Summary of the method: as §1

Bacteroides clarus = tested on: Bacteroides clarus
Summary of the method: as §1

Bacteroides dorei = tested on: Bacteroides dorei
Summary of the method: as §1

Bacteroides stercoris = tested on: Bacteroides stercoris
Summary of the method: as §1

[1] = tested on: Bacteroides thetaiotaomicron
Summary of the method: as §1

Bacteroides uniformis = tested on: Bacteroides uniformis
Summary of the method: as §1

[2] = tested on: Bifidobacterium longum subsp. longum
Summary of the method: as §1

Clostridium difficile = tested on: Clostridium difficile
Summary of the method: as §1

Collinsella aerofaciens = tested on: Collinsella aerofaciens
Summary of the method: as §1

Coprococcus comes = tested on: Coprococcus comes
Summary of the method: as §1

Escherichia coli ED1a = tested on: Escherichia coli ED1a
Summary of the method: as §1

Escherichia coli IAI1 = tested on: Escherichia coli IAI1
Summary of the method: as §1

Eubacterium rectale = tested on: Eubacterium rectale
Summary of the method: as §1

[3] = tested on: Fusobacterium nucleatum subsp. animalis
Summary of the method: as §1

Lactobacillus gasseri = tested on: Lactobacillus gasseri
Summary of the method: as §1

Lactobacillus paracasei = tested on: Lactobacillus paracasei
Summary of the method: as §1

Odoribacter splanchnicus = tested on: Odoribacter splanchnicus
Summary of the method: as §1

[4] = tested on: Parabacteroides distasonis
Summary of the method: as §1

Parabacteroides merdae = tested on: Parabacteroides merdae
Summary of the method: as §1

SMILES | growth AUC (Akkermansia muciniphila) | growth AUC (Bacteroides caccae) | growth AUC (Bacteroides clarus) | growth AUC (Bacteroides dorei) | growth AUC (Bacteroides stercoris) | growth AUC [1] | growth AUC (Bacteroides uniformis) | growth AUC [2] | growth AUC (Clostridium difficile) | growth AUC (Collinsella aerofaciens) | growth AUC (Coprococcus comes) | growth AUC (Escherichia coli ED1a) | growth AUC (Escherichia coli IAI1) | growth AUC (Eubacterium rectale) | growth AUC [3] | growth AUC (Lactobacillus gasseri) | growth AUC (Lactobacillus paracasei) | growth AUC (Odoribacter splanchnicus) | growth AUC [4] | growth AUC (Parabacteroides merdae)
CC(C)(C)Nc1nc(N)nc(Cl)n1 | 1.06 | 0.991 | 0.997 | 0.993 | 0.991 | 0.979 | 0.962 | 0.982 | 0.997 | 0.998 | 0.999 | 1.03 | 0.998 | 0.979 | 1 | 0.974 | 0.987 | 0.995 | 1.02 | 0.97
COc1c(Cl)ccc(Cl)c1C(=O)O | 0.878 | 0.997 | 0.975 | 1.01 | 0.961 | 1 | 0.947 | 0.926 | 1.01 | 1.04 | 1.01 | 0.99 | 0.986 | 0.912 | 0.914 | 1.26 | 0.919 | 0.978 | 1 | 1
CCOC(=O)C(C)N(C(=O)c1ccccc1)c1ccc(Cl)c(Cl)c1 (stereo not given) | 1.07 | 0.975 | 0.948 | 0.963 | 1.13 | 0.922 | 0.89 | 0.945 | 1.01 | 1.02 | 0.971 | 1.03 | 0.991 | 1.04 | 1.02 | 0.935 | 1.03 | 0.985 | 0.733 (active) | 0.939
COc1cc(OC)nc(NC(=O)NS(=O)(=O)N(C)S(C)(=O)=O)n1 | 0.951 | 1.03 | 1.05 | 1.01 | 1.06 | 0.982 | 0.98 | 0.945 | 0.907 | 1.04 | 1 | 1.02 | 1.01 | 1.04 | 1.01 | 1.06 | 1.04 | 1.06 | 1.01 | 0.983
CC(C)N(C(=O)CS(=O)(=O)[O-])c1ccccc1.[Na+] | 1.01 | 1.02 | 1.02 | 1.04 | 0.909 | 0.955 | 1.05 | 1.29 | 1.06 | 0.967 | 0.982 | 0.978 | 0.988 | 1.07 | 1.09 | 0.948 | 1 | 0.981 | 0.96 | 1
O=C(O)c1cccc2nnsc12 | 0.935 | 0.996 | 0.998 | 0.964 | 0.963 | 1.01 | 1.01 | 1.03 | 0.99 | 0.977 | 0.996 | 0.989 | 0.991 | 1.01 | 0.982 | 0.936 | 0.909 | 1.03 | 0.999 | 0.998
COc1ccc(NC(=O)N(C)C)cc1Cl | 0.982 | 0.975 | 1 | 1.01 | 0.891 | 0.995 | 1.02 | 1.11 | 0.995 | 0.94 | 1.03 | 0.981 | 0.957 | 1.01 | 0.973 | 0.916 | 1.02 | 1.1 | 0.99 | 0.916
CN(C)c1ccc(N=NS(=O)(=O)[O-])cc1.[Na+] | 1.03 | 1.02 | 1.01 | 0.957 | 1.06 | 0.955 | 0.98 | 0.978 | 1.03 | 1.02 | 1.03 | 1.02 | 1.03 | 0.973 | 1.01 | 0.967 | 1.02 | 1.03 | 1.04 | 0.996
